Source: the supplement of paper PMC10849652
Targets with a hit are over-represented here; the source holds about 8,800 in all. About 0.5% of all pairs of compound and target were hits. Unmarked numbers belong to inactive results.

What was measured:
Experiment in all cases: log2 fold change, soluble protein after heating vs DMSO (PISA); higher = thermal stabilisation; K562 lysate, 10 uM; active = over 0.2 and 3.5 SD of the protein, either way, in both replicates (recomputed)
[1] = compound: CS(=O)(=O)CCNCc1ccc(-c2ccc3ncnc(Nc4ccc(OCc5cccc(F)c5)c(Cl)c4)c3c2)o1 [lapatinib]
Procedure, shortened: (§1)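 K562 pellets were dounce-homogenised in PBS pH 7.4 with 1 mM MgCl2, and the crude extract at 1 mg/mL protein was treated with 10 μM compound for 30 min. Aliquots were heated for 3 min across 48°C-58°C, pooled, and brought to 0.5% NP-40 at 4°C; soluble protein was the supernatant after 21,000xg for 90 min. Soluble protein was quantified by TMTpro 16plex LC-MS/MS with channel sums equalised, and reported as log2 fold change in thermal stability against DMSO controls, with values from duplicates.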

[2] = compound: CS(=O)(=O)N1CCN(Cc2cc3nc(-c4cccc5[nH]ncc45)nc(N4CCOCC4)c3s2)CC1 [pictilisib]
Procedure, shortened: as §1

[3] = compound: C[C@@H](Oc1cc(-c2cnn(C3CCNCC3)c2)cnc1N)c1c(Cl)ccc(F)c1Cl [crizotinib]
Procedure, shortened: as §1

[4] = compound: C[C@H](C1=CC=C(C=C1)C(=O)NC2=C3C=CNC3=NC=C2)N
Procedure, shortened: as §1

[5] = compound: C[C@H](Nc1ncnc2nc[nH]c12)c1cc2cccc(Cl)c2c(=O)n1-c1ccccc1 [duvelisib]
Procedure, shortened: as §1

[6] = compound: Cc1cc(Nc2cc(CN3CCOCC3)c3nc(C)c(Cc4ccc(Cl)cc4F)n3n2)n[nH]1 [gandotinib]
Procedure, shortened: as §1

[7] = compound: Cc1cc(Nc2cc(N3CCN(C)CC3)nc(Sc3ccc(NC(=O)C4CC4)cc3)n2)n[nH]1 [tozasertib]
Procedure, shortened: as §1

[8] = compound: Cc1ccc(-n2nc(C(C)(C)C)cc2NC(=O)Nc2ccc(OCCN3CCOCC3)c3ccccc23)cc1 [doramapimod]
Procedure, shortened: as §1

[9] = compound: Cc1ccc(NC(=O)c2ccc(CN3CC[C@H](N(C)C)C3)c(C(F)(F)F)c2)cc1Nc1nccc(-c2cncnc2)n1 [bafetinib]
Procedure, shortened: as §1

[10] = compound: Cc1cccc(CC(=O)N2CCc3c2ccc(-c2cn(C)c4ncnc(N)c24)c3F)n1
Procedure, shortened: as §1

[11] = compound: Cc1cn(-c2cc(NC(=O)c3ccc(C)c(Nc4nccc(-c5cccnc5)n4)c3)cc(C(F)(F)F)c2)cn1 [nilotinib]
Procedure, shortened: as §1

[12] = compound: Cc1nc(Nc2n[nH]c3c2CN(C(=O)N[C@H](CN(C)C)c2ccccc2)C3(C)C)c2sccc2n1
Procedure, shortened: as §1

[13] = compound: Cc1nc(Nc2ncc(C(=O)Nc3c(C)cccc3Cl)s2)cc(N2CCN(CCO)CC2)n1 [dasatinib]
Procedure, shortened: as §1

[14] = compound: Cc1ncc(-c2ccnc(Nc3ccc(S(C)(=O)=O)cc3)n2)n1C(C)C
Procedure, shortened: as §1

[15] = compound: Cn1cc(-c2ccc3c(c2)CCN3C(=O)Cc2cccc(C(F)(F)F)c2)c2c(N)ncnc21
Procedure, shortened: as §1

[16] = compound: Cn1cc(CNCC2CCN(c3ncc(C(=O)NO)cn3)CC2)c2ccccc21 [quisinostat]
Procedure, shortened: as §1

[17] = compound: Cn1cncc1[C@@](N)(c1ccc(Cl)cc1)c1ccc2c(c1)c(-c1cccc(Cl)c1)cc(=O)n2C [tipifarnib]
Procedure, shortened: as §1

[18] = compound: NC(=O)Nc1cc(-c2cccc(F)c2)sc1C(=O)N[C@H]1CCCNC1
Procedure, shortened: as §1

[19] = compound: NC(=O)c1cnc(N[C@@H]2CCCC[C@@H]2N)nc1Nc1cccc(-n2nccn2)c1
Procedure, shortened: as §1

[20] = compound: NC1(c2ccc(-c3nc4ccn5c(=O)[nH]nc5c4cc3-c3ccccc3)cc2)CCC1
Procedure, shortened: as §1

Chain of UniProt Q96H78 (Q96H78 whole entry, looked up): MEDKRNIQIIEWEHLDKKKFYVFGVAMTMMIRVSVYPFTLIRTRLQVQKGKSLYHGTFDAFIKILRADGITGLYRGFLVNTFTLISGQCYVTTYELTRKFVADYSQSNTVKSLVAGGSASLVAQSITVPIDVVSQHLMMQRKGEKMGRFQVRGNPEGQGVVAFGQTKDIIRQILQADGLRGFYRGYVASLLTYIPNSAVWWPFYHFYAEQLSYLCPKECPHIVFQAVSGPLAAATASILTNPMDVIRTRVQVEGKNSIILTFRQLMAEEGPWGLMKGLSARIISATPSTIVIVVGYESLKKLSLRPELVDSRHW
Chain of UniProt O95149 (O95149 whole entry, looked up): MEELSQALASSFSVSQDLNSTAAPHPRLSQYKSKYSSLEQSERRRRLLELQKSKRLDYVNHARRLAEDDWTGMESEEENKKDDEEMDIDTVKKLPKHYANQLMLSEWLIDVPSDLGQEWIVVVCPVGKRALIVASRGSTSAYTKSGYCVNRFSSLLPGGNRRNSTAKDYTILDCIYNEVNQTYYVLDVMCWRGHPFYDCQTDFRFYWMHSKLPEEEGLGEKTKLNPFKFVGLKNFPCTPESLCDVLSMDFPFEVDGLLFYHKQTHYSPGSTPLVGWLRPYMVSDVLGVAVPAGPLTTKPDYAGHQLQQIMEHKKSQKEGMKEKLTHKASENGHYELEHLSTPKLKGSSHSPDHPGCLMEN
Chain of UniProt Q9BXS9 (Q9BXS9 whole entry, looked up): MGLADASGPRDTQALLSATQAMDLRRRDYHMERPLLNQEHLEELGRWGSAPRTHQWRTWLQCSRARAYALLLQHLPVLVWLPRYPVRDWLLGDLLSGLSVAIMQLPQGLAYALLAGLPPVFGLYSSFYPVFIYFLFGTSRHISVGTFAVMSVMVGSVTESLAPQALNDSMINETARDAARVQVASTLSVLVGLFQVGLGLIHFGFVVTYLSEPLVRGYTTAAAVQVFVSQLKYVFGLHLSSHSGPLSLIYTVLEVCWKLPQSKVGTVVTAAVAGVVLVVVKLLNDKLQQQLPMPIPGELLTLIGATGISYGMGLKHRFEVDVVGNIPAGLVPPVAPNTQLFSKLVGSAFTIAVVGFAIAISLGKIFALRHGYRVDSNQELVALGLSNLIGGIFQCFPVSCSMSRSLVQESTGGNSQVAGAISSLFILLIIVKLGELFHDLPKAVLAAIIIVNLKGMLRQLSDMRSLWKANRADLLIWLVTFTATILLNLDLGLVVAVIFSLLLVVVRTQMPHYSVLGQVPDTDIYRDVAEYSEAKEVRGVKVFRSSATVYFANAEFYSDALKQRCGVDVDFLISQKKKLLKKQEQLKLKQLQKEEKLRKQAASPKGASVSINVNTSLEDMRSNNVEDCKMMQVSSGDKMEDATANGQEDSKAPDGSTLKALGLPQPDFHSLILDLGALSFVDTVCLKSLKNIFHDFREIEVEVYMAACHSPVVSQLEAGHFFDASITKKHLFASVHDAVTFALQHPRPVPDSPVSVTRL
Chain of UniProt Q9UHW9 (Q9UHW9 whole entry, looked up): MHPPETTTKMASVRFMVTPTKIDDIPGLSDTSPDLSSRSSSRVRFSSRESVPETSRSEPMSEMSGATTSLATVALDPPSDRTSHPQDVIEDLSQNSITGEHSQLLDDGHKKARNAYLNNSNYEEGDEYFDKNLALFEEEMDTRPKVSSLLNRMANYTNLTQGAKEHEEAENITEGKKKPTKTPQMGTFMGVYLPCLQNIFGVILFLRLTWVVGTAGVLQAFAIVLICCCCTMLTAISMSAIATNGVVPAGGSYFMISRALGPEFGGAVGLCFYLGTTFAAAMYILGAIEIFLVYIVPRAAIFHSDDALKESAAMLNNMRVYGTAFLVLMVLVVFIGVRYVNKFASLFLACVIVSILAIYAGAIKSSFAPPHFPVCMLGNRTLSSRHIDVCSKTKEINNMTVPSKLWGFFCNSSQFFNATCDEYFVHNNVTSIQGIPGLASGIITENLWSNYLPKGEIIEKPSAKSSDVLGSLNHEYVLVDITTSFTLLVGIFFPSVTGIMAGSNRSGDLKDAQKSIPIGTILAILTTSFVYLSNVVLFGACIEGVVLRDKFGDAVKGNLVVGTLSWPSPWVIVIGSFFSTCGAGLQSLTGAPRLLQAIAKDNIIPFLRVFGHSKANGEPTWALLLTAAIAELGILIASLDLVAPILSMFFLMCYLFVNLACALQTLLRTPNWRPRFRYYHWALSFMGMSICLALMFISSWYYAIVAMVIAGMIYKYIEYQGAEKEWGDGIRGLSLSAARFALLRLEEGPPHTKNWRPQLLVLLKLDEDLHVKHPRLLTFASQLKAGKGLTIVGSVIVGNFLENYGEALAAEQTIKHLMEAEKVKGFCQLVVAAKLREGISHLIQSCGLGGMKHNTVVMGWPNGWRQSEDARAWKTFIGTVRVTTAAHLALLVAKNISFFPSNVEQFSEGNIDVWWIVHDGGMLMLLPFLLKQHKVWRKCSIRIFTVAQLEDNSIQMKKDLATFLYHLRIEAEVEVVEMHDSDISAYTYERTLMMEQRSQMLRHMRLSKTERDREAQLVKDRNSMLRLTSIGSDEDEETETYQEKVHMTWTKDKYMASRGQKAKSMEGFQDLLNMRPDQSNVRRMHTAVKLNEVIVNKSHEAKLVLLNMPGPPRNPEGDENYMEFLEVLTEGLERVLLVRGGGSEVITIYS
Chain of UniProt P62306 (P62306 whole entry, looked up): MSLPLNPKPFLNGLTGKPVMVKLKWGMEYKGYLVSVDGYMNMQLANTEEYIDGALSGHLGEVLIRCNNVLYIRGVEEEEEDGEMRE
Chain of UniProt Q9H668 (Q9H668 whole entry, looked up): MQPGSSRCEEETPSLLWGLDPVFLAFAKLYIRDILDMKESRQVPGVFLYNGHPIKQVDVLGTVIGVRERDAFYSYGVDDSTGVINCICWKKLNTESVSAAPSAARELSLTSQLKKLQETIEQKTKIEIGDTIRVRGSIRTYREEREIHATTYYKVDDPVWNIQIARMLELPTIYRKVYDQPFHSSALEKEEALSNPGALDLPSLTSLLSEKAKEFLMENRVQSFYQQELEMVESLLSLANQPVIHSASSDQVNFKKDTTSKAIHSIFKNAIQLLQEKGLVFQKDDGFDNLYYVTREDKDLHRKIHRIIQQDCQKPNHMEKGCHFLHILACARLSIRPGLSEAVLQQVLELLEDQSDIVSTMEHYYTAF
Chain of UniProt P10124 (P10124 whole entry, looked up): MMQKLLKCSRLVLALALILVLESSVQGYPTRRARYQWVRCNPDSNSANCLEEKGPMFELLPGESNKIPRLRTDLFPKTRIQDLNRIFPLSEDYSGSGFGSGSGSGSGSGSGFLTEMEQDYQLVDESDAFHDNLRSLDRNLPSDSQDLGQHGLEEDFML
Chain of UniProt Q6KCM7 (Q6KCM7 whole entry, looked up): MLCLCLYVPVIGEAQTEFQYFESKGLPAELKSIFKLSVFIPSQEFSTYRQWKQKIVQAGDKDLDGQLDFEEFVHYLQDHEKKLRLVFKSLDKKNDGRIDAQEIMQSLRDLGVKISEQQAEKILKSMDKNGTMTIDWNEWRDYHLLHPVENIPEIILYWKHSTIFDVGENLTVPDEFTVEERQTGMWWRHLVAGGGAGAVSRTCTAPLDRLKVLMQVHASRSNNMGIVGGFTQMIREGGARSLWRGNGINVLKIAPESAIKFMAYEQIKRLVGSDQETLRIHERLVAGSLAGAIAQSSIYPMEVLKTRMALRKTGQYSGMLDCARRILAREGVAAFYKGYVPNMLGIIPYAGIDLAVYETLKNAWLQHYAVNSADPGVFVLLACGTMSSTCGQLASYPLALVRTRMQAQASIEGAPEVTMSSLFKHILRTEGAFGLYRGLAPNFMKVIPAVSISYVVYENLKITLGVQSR
Chain of UniProt Q15506 (Q15506 whole entry, looked up): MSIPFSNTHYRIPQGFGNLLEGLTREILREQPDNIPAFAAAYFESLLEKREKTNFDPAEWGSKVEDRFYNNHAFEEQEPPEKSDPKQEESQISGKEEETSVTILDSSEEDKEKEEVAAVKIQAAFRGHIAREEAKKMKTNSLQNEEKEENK
Chain of UniProt Q9Y6J9 (Q9Y6J9 whole entry, looked up): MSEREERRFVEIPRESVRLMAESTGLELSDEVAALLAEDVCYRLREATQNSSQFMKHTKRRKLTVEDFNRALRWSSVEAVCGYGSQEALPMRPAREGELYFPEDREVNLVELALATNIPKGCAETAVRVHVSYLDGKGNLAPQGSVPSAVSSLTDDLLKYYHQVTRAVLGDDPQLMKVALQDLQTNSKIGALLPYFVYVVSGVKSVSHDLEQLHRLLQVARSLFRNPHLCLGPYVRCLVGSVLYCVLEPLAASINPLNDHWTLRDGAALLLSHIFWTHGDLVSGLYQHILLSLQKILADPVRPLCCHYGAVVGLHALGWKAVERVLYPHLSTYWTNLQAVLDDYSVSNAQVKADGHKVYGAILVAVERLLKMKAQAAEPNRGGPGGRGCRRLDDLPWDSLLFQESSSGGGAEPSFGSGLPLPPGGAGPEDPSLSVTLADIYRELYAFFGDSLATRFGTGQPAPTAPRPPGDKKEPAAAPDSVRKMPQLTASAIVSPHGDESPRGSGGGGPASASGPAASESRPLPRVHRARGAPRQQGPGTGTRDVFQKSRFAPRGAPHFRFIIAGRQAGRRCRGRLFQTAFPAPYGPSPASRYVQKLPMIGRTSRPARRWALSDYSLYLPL
Chain of UniProt Q8TCT8 (Q8TCT8 whole entry, looked up): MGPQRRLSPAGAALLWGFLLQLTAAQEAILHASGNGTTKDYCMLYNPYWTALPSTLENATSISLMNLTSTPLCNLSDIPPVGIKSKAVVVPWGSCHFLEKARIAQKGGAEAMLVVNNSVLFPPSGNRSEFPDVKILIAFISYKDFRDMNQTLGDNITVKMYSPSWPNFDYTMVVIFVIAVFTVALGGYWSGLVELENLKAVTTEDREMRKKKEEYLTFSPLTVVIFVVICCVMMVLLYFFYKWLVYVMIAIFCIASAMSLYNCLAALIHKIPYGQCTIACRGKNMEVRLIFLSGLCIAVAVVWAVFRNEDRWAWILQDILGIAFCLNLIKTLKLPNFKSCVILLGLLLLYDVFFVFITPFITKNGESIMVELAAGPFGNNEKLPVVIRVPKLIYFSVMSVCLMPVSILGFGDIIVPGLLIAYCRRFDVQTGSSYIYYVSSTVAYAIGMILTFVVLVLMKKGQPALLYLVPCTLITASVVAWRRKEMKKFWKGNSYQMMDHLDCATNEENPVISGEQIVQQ

Target | log2 fold change [1] | log2 fold change [2] | log2 fold change [3] | log2 fold change [4] | log2 fold change [5] | log2 fold change [6] | log2 fold change [7] | log2 fold change [8] | log2 fold change [9] | log2 fold change [10] | log2 fold change [11] | log2 fold change [12] | log2 fold change [13] | log2 fold change [14] | log2 fold change [15] | log2 fold change [16] | log2 fold change [17] | log2 fold change [18] | log2 fold change [19] | log2 fold change [20]
SLC12A6 (UniProt Q9UHW9) | 0.037 | -0.046 | -0.025 | 0.008 | 0.015 | -0.028 | -0.002 | 0.027 | -0.011 | 0.034 | -0.004 | 0 | 0.024 | -0.066 | -0.003 | -0.013 | 0.012 | -0.001 | -0.022 | 0.026
SH3GL3 isoform 3 (UniProt Q99963) | -0.07 | -0.087 | -0.04 | -0.548 (active) | -0.005 | 0.326 | 0.028 | 0.016 | -0.147 | 0.446 (active) | -0.075 | -0.113 | -0.067 | 0.096 | -0.007 | -0.033 | 0.029 | 0.075 | 0.024 | -0.011
SRGN (UniProt P10124) | 0.016 | -0.181 | -0.054 | -0.046 | 0.019 | -0.097 | 0.008 | -0.071 | -0.17 | 0.192 |  |  | 0.003 |  | -0.062 | -0.026 |  | 0 | 0 | -0.086
STN1 (UniProt Q9H668) | 0.128 | -0.201 | -0.068 | -0.235 |  | -0.212 | -0.059 | -0.101 | -0.176 | -0.028 | -0.149 | -0.071 |  | 0.034 |  | -0.104 | 0.005 | 0.156 | 0.032 | 0.02
SLC26A6 (UniProt Q9BXS9) | -0.009 | 0.05 | -0.023 | 0.016 | 0.067 | 0.051 | 0.047 | -0.003 | -0.003 | 0.118 | 0.057 | 0.05 | -0.4 | 0.164 | -0.154 | 0.006 | 0.05 | 0.033 | 0.054 | -0.128
SPA17 (UniProt Q15506) | 0.058 | -0.012 | 0.019 | -0.498 (active) | 0.009 | 0.303 | -0.022 | 0.054 | -0.076 | 0.25 |  |  | -0.065 |  | -0.041 | 0.003 |  | -0.015 | 0.042 | 
SLC25A44 (UniProt Q96H78) | -0.031 | -0.014 | -0.034 | -0.069 | 0.233 | 0.047 | -0.008 | -0.01 | -0.037 | 0.166 |  |  | -0.539 (active) |  | -0.162 | -0.025 |  | 0.044 | 0.005 | 0.363
SPPL2A (UniProt Q8TCT8) | -0.002 | -0.059 | -0.127 | -0.302 |  | -0.093 | 0.082 | -0.032 | -0.127 | 0.1 |  |  |  |  |  | -0.21 |  | 0.046 | 0 | -0.072
SLC30A6 isoform 2 (UniProt Q6NXT4) | 0.115 | -0.027 | 0.009 | -0.095 |  | 0.048 | 0.114 | -0.058 | 0.034 | 0.116 | -0.029 | 0.118 |  | -0.067 |  | -0.048 | -0.071 | 0.093 | 0.012 | -0.096
TAF6L (UniProt Q9Y6J9) | -0.044 | -0.091 | 0.035 | 0.037 | 0.024 | -0.042 | 0.017 | -0.019 | -0.009 | 0.028 | -0.023 | 0.012 | -0.118 | 0.021 | 0.056 | 0.018 | -0.032 | 0.094 | 0.028 | 0.034
SLC25A25 isoform 3 (UniProt Q6KCM7) | -0.004 | 0.021 | -0.039 | 0.013 | -0.014 | -0.047 | 0 | 0.015 | 0.013 | 0.043 | 0.027 | -0.015 | 0.03 | -0.063 | 0.031 | -0.038 | -0.006 | 0.021 | 0.007 | -0.025
SNRPF (UniProt P62306) | 0.021 | -0.029 | -0.077 | -0.237 | 0.076 | 0.21 | -0.016 | 0.026 | 0.05 | 0.218 | -0.044 | 0.063 | 0.005 | 0.013 | -0.156 | -0.276 | -0.037 | 0 | -0.044 | 0.013
SNUPN (UniProt O95149) | 0.026 | -0.083 | -0.03 | -0.009 |  | -0.036 | 0.023 | -0.002 | -0.061 | 0.006 | -0.007 | -0.013 |  | 0.005 |  | 0.128 | -0.015 | 0.042 | -0.115 | -0.482 (active)
TANK (UniProt Q92844) | 0.038 | -0.03 | 0.27 | 0.021 | -0.026 | 0.141 | 0.108 | -0.038 | 0.023 | -0.162 | -0.067 | 0.461 (active) | 0.069 | 0.04 | 0.088 | -0.053 | -0.071 | 0.161 | 0.042 | 0.01
